A selection: hits, their analogues and other compounds. The true share with any hit is near 11%.
USP17 inh: inhibitors of human USP17 deubiquitinase. A8MUK1. purified USP17, Ub-rhodamine cleavage fluorescence, 3 h. inhibition, % at 50 µM. actives 6.5% (n = 47,000). AID 1645855
USP28 block: inhibitors of human USP28 deubiquitinase; Q96RU2; purified USP28, Ub-rhodamine cleavage fluorescence, 30 min; inhibition, % at 25 µM; actives 3% (n = 47,000); AID 1645857
USP30 inh: blocks human USP30 ubiquitin-rhodamine cleavage; Q70CQ3; purified USP30, Ub-rhodamine cleavage fluorescence; inhibition, % at 25 µM; actives 5.3% (n = 47,000); AID 1645860
OTUD3 inh: blocks human OTUD3 ubiquitin-rhodamine cleavage. inhibition, % at 25 µM. purified OTUD3, Ub-rhodamine fluorescence, 2 h. actives 0.7% (n = 47,000). AID 1645858
Target sequence (Q5T2D3 whole entry, looked up): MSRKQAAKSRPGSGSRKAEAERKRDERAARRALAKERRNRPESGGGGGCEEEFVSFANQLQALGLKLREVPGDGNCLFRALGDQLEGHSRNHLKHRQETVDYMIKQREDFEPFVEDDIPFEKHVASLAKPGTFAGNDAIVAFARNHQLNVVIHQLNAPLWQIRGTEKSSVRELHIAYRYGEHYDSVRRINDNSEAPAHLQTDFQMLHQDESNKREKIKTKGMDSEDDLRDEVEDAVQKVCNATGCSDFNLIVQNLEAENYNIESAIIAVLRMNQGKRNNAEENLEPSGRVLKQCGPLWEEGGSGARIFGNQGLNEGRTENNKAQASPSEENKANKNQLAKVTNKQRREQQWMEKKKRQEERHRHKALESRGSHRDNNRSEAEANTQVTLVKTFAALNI
Of the large screens only hits and unclear results are named; the others gave an inactive call. Cut-off read from the data, not from the text of the source: active = inhibition above about 30%; inactive = the rest.

Cn1cc(S(=O)(=O)Nc2cnn(Cc3cccc(Cl)c3)c2)cn1	USP17 inh 31
O=C1[C@@H]2Cc3ccccc3CN2C(=O)N1c1ccccc1[N+](=O)[O-]	none
Cc1ccc(C(=O)NC(C)c2nc3ccccc3n2CC(=O)N2CCc3ccccc32)cc1 (centres undefined)	USP17 inh 76, USP30 inh 63
CC1=CC(=O)C2=C(C)C[C@H](OC(=O)CC(C)C)[C@@H]3[C@H](OC(=O)[C@H]3C)[C@@H]12	none
Cc1nn(-c2cccc(C(F)(F)F)c2)c2c1C(c1ccccc1)N1C=C(Cl)C=C(Cl)C1=N2 (centres undefined)	USP17 inh 34.9
COc1ccc(OC)c(NC(=O)[C@H]2C[C@H](CC(C)C)N[C@]23C(=O)Nc2ccccc23)c1	none
Cc1cc(C(=O)N2CCCCC2)c2c(=O)n(Cc3ccc4nonc4c3)c(=O)n(C)c2n1	USP17 inh 33.7
Cc1cccc(C(=O)N2CCc3cc(-c4nc(NC(=O)CN5CCCCCC5)sc4C)ccc32)c1	none
Cc1oc2c(C)c3oc(=O)c(CCC(=O)O)c(C)c3cc2c1C	none
Cc1cc(C)c2c(c1)[C@]1(C(=O)N2)N2CCC[C@H]2[C@@H](C(=O)c2ccc3c(c2)OCO3)[C@]12C(=O)Nc1ccccc12	none
O=C(C[n+]1cc(-c2ccccc2)n2c1CCC2)c1cccc([N+](=O)[O-])c1	USP30 inh 30.6
COCCNC(=O)C1c2ccccc2C(=O)N(Cc2ccccc2)C12CCCC2 (centres undefined)	USP30 inh 32
Cc1csc2ncc(C(=O)N3CCN(c4ccccc4)CC3)c(=O)n12	none
COc1ccc(NC(=O)CN2C(=O)CC(c3ccccc3)S(=O)(=O)c3ccccc32)cc1 (centres undefined)	USP17 inh 31.0
Cc1ccc(Cn2nnc3c(=O)n(Cc4nc(-c5ccc(C)cc5)no4)cnc32)cc1	USP17 inh 34
Cc1ccc(S(=O)(=O)N2Cc3ccccc3N(C)C(C)C2)cc1 (centres undefined)	none
Cc1ccc(C(=O)Nc2cccc(/C=C(/C#N)c3nnc4n3CCCCC4)c2)cc1	none
Cc1sc(NC(=O)CN2CCCCC2)nc1-c1ccc2c(c1)CCN2C(=O)c1cccc(F)c1	USP17 inh 36
Cc1cccc(NC(=O)CN2C(=O)CSC(C)C2=O)c1 (centres undefined)	none
c1cc(-c2noc(C3CCCCC3)n2)cc(N2CCOCC2)n1	none
Clc1ccc(Oc2nc3ccccc3c3nnc(-c4ccc(Br)cc4)n23)c(Cl)c1	USP17 inh 37
Cc1ccc2[nH]c3c(=O)n(CC4CCCO4)cnc3c2c1 (centres undefined)	USP17 inh 68, USP30 inh 44
O=C(Cn1cnc(-c2noc(-c3ccncc3)n2)c1)N1CCN(c2ccc(F)cc2)CC1	none
Cc1cccc(NC(=O)CN2C(=O)CC(c3ccccc3)S(=O)(=O)c3ccccc32)c1C (centres undefined)	USP17 inh 51.2
CC1(C(=O)NC2CCCCC2)Cn2c(cc3sccc32)C(=O)N1Cc1ccco1 (centres undefined)	none
CCCOc1ccc(C2CN3C(=O)CN(Cc4ccco4)C(=O)[C@]3(C)c3[nH]c4ccccc4c32)cc1OC (some centres undefined)	none
CN1CC(c2nc3ccccc3n2CCCOc2ccc(Cl)cc2)CC1=O (centres undefined)	none
Cc1ccc(S(=O)(=O)N2CCCCC2)cc1NC(=O)CN1C(=O)CN(C)C1=O	none
O=C(Nc1ccc(F)cc1)c1ccc(-c2ccc(N3CCCC3)nn2)cc1	none
O=C(NCCn1cnc2cc(C(=O)N3CCCC3)ccc21)Nc1ccccc1F	none
Cn1c(CNS(=O)(=O)c2ccc(Cl)cc2)nnc1SCc1cccc(C(F)(F)F)c1	none
COc1ccc(CCn2cnc3c([nH]c4ccccc43)c2=O)cc1	USP17 inh 34, USP28 block 35, USP30 inh 96
O=C(Nc1ccc(N2CCOCC2)cc1)c1ccc(-c2ccc(N3CCCC3)nn2)cc1	USP17 inh 51.2
CCc1noc(-c2ccc(=O)n(CC(=O)Nc3ccccc3)c2)n1	USP30 inh 38
CC(C)CC(=O)N1C[C@H]2C[C@H]3[C@](C1)(CN(CC(C)C)S3(=O)=O)O2	none
CC1(C)CCCC2=C1CC(C)(C)C(N(C(=O)/C=C/C(=O)O)c1ccccc1)C2 (centres undefined)	USP17 inh 76.6, USP28 block 49.4, USP30 inh 75.4, OTUD3 inh 41.4
CC(C(=O)N1CCC(c2nc(N3CCCC3)ncc2S(C)(=O)=O)CC1)c1ccccc1 (centres undefined)	none
O=C(NCc1ccc(Cl)c(Cl)c1)c1cc(S(=O)(=O)N2CCC3(CC2)OCCO3)ccc1F	USP28 block 36
Cc1sc(NC(=O)CN2CCCCCC2)nc1-c1ccc2c(c1)CCN2C(=O)C1CCCCC1	none (no result: USP17 inh)
COc1ccc(CCNC(=O)CN(c2cc(C)cc(C)c2)S(=O)(=O)c2c(C)noc2C)cc1OC	USP30 inh 47.4
COc1ccc(NC(=O)CC(=O)c2ccc([N+](=O)[O-])cc2)cc1S(=O)(=O)Nc1ccc(Cl)cc1	USP17 inh 38.0, USP30 inh 60.5
COc1cccc2c1Oc1[nH]c(=O)n(C(C)C)c(=O)c1C2c1c(O)n(C(C)C)c(=O)[nH]c1=O (centres undefined)	none
Cc1ccc(C)c(NC(=O)COC(=O)C(Cc2c[nH]c3ccccc23)NC(=O)c2ccccc2Cl)c1 (centres undefined)	none
O=C(NCc1ccc2c(c1)OCO2)c1cc(-c2cc(Cl)ccc2O)n[nH]1	USP30 inh 77.3
